Measured values as given in PubChem BioAssay (NCI).
Compounds without any hit were thinned out: in the full panel of roughly 83,000, 20% have a hit.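 Growth was measured after 48 h exposure to one concentration of compound in 96-well plates. Values under 10 count as active.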 A number with no mark means an inactive call. Calls of active or inactive are those of the source.

These compounds were tested on ACHN renal (assay: NCI-60 one-dose screen, 48 h (100 = growth as untreated, 0 = no growth, -100 = all killed)). Details: 10 µM unless noted.

First: COc1ccc(-c2cc(-c3nnc(SC/C(=N\O)c4ccccc4)n3-c3ccccc3)c3ccccc3n2)cc1
Second: Cc1ccc(-c2cc(-c3nnc(SCC(=O)c4ccccc4)o3)c3ccccc3n2)cc1
The growth of the first is higher: 106% for the first, 93.9% for the second.

Compared with `COc1cc(-c2nc3ccccc3s2)ccc1OCc1nc2n(n1)S(=O)(=O)c1ccccc1N2C`, `COc1cc(NC(C)CCCN2C(=O)c3ccccc3C2=O)c2nccc(C)c2c1OC` (centres undefined) is higher in growth: 94.3% for the first, 110% for the second.

Compared with `Cc1ccc2c(c1)Nc1ccc(C)cc1C2(C)C`, `Cc1cc(N2CCOCC2)nc(N(CCNc2ccnc3cc(Cl)ccc23)Cc2ccco2)n1` is lower in growth: 112% for the first, 27% for the second.

Going from `COc1ccccc1N1CCN(CC(O)COc2c(Br)c(Br)c(Br)c3c2OC(C)(C)C3)CC1` (centres undefined) to `N#CC(C#N)=C(C#N)c1c[nH]c2ccccc12`, the growth rises from 56.1% to 73.4%.

`Fc1ccc(/C=N/n2c(-c3cc(Cl)cc(Cl)c3Cl)nn(CNc3ccc(Cl)nn3)c2=S)cc1` and `FC(F)(F)c1cn(CC2CNC2)c2ncnc(Cl)c12` are the same in growth: 104% for the first, 104% for the second.

For `Cc1cc2c(cc1C)N(C(=O)CCl)CCN2C(=O)CCl`, the growth was -81.6% (active).
For `O=C(Cn1c2ccccc2c2ccncc21)N/N=C\c1ccc2ccccc2c1`, the growth was 4.98% (active).
For `COc1cc2ncnc(Oc3ccc(NC(=O)Nc4ccc(CN5CCOCC5)c(C(F)(F)F)c4)c4ccccc34)c2cc1OC`, the growth was -3.27% (active).
In the case of `Nc1nc(Nc2ccc(OCc3cccc(F)c3)cc2)c2c(n1)[nH]c1ccc(O)cc12`, the growth is reported as -26.8% (active).
